{"source": "PubChem BioAssay", "note": "Values without a mark were called inactive.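 Rule for the calls: active = z-score of at least 1.8 in each of two replicates, scored against plate mean and spread of sample wells; inactive = the rest.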", "data": [{"assay": "viability rescue of complex I mutant cybrids, primary screen, cell-based, galactose medium, ATP luminescence (AID 1645843);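 note: positive z means more ATP and so rescue of galactose-driven cybrid death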", "conditions": "complex I mutant cybrid cells, 72 h, active compounds read high", "values": [{"smiles": "Cc1cc(N2CCC(Cn3cc(CN)nn3)CC2)nc(-c2ccccc2O)n1", "z-score": -1.23}, {"smiles": "CCC1(CC)CC1C(=O)N1CCC(n2cc(C3CC3)nn2)CC1", "note": "(stereo unspecified)", "z-score": -0.51}, {"smiles": "O=C(C1CCCCCC1)N1CCCC(Cn2cc(-c3ccccn3)nn2)C1", "note": "(stereo unspecified)", "z-score": -0.33}, {"smiles": "CC(=O)c1ccccc1-c1ccc2ccccc2n1", "z-score": -0.515}, {"smiles": "Cn1nc(NC(=O)Cn2ccc(-c3ccsc3)n2)c2ccccc21", "z-score": 0.985}, {"smiles": "Cc1ccc2c(=O)n(C3CC(C)(C)NC(C)(C)C3)cnc2c1C", "z-score": -0.535}, {"smiles": "CC(C)c1cc(C(=O)N2CCCC(c3ccccc3)C2)on1", "note": "(stereo unspecified)", "z-score": -0.55}, {"smiles": "Cc1nn(C)cc1-c1ccnc(NCCc2nc(-c3ccccn3)no2)n1", "z-score": -0.82}, {"smiles": "O=C(C(=O)N1CCCCC1c1nc2ccc(F)cc2[nH]1)c1ccccc1", "note": "(stereo unspecified)", "z-score": 0.05}, {"smiles": "CCCC[C@@H](N)C(=O)N1CCC(n2cc(CCCO)nn2)CC1", "z-score": -0.47}, {"smiles": "c1cnn(-c2ccc(N3CCC(N4CCC4)CC3)cc2)c1", "z-score": -0.48}, {"smiles": "COc1ccc(N2CCN(C(=O)Nc3nc(C)ns3)CC2(C)C)cc1", "z-score": -0.445}, {"smiles": "Cc1ccc(OCc2nnc(NC(=O)NCCc3cnc[nH]3)s2)cc1", "z-score": -0.48}, {"smiles": "CCCC(CCC)C(=O)N1CCC(n2cc(C(C)O)nn2)CC1", "note": "(stereo unspecified)", "z-score": -0.47}, {"smiles": "Cn1cc(C(=O)N2CCc3[nH]nc(-c4ccccc4F)c3C2)c2ccccc21", "z-score": -0.945}, {"smiles": "CC(=O)NCCC1CCN(C(=O)C(C)(C)Oc2cc(C)ccc2Cl)CC1", "z-score": -0.545}]}]}
